Data: PubChem BioAssay AID1445 (SRMLSC, 2008)
The campaign covered roughly 220,000 compounds. About 910 (0.41%) were called active. Many of the other results were omitted from the sample, so actives are more common in it than they were. Measured potencies and affinities stand elsewhere. Values without a mark were called inactive.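 The calls were made as follows: active = primary inhibition above the hit cutoff, then over 50% inhibition at one or more dose response concentrations (cut at about 23% in these data, passing the limit was not always enough); inconclusive = conflicting primary data, or primary hits not chosen for dose response; inactive = low primary inhibition, or under 50% at every dose.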

Target: Aminopeptidase N (Plasmodium falciparum (isolate 3D7)) (UniProt O96935)
Sequence (O96935 whole entry, looked up): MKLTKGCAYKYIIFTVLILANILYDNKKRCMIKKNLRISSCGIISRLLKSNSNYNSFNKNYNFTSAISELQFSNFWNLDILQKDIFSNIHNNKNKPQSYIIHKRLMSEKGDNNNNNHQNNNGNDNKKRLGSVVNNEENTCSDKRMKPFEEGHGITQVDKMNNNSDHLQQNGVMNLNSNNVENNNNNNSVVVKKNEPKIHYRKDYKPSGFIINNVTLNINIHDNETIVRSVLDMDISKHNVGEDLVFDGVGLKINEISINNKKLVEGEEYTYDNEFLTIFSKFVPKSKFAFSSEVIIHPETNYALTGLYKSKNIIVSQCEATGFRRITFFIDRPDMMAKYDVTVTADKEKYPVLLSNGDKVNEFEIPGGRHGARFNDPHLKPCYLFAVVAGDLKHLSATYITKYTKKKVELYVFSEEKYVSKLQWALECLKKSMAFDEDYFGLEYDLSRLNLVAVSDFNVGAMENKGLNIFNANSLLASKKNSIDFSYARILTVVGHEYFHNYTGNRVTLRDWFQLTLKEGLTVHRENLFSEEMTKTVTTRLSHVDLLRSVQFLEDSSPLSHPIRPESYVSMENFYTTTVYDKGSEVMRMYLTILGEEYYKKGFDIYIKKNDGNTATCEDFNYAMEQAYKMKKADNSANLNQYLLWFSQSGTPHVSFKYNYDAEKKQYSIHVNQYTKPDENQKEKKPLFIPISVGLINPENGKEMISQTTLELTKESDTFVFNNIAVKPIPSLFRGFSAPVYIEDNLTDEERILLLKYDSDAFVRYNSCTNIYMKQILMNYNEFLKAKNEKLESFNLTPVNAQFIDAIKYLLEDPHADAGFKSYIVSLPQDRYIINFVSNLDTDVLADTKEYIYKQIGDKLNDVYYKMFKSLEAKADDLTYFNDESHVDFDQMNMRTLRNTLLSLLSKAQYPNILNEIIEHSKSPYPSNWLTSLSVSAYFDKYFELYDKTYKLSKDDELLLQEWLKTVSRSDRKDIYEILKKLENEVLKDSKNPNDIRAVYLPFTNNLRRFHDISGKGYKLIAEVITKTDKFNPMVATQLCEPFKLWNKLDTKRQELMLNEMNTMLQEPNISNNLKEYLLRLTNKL
Experiment: malaria alanyl aminopeptidase activity blockers – biochemical, fluorogenic H-Leu-NHMec substrate, 1536-well (AID 1445);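 also: plate controls were DMSO full reaction for no effect and no enzyme background for full effect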
Conditions: recombinant M1AAP, H-Leu-NHMec fluorogenic kinetic assay; at 30 µM, stronger effect = higher value unless noted

SMILES | inhibition
O=C(CSc1nc2ccccc2nc1SCC(=O)N1CCCCC1)N1CCCCC1 | 42.7% (active)
COc1cccc(NC(=O)C(Sc2nnc(-c3ccncc3)n2-c2ccc(Cl)cc2)c2ccccc2)c1 (centres undefined) | -1.95%
NS(=O)(=O)c1ccc(-c2ccc(/C=N/NC(=O)c3ccccc3O)o2)cc1 | 11.7%
O=C(NCCc1ccc(Cl)cc1)C1CCN(S(=O)(=O)c2ccc(Br)s2)CC1 | 4.81%
CC1(NC(=S)NCCCCCCNC(=S)NC2(C)CCS(=O)(=O)C2)CCS(=O)(=O)C1 (centres undefined) | -1.81%
CCOc1cccc(C(=O)NC(=S)Nc2cccnc2)c1 | 6.93%
O=c1nc2n(c3ccc(Br)cc13)CCS2 | 1.45%
c1ccc(CSCc2cn3ccccc3n2)cc1 | -5.43%
CCn1cc(S(=O)(=O)Nc2ccccc2C(F)(F)F)cn1 | -0.46%
CCOC(=O)CSCc1nc(-c2ccc(Cl)cc2)oc1C | -0.93%
COc1cccc(NS(=O)(=O)c2ccc(OC)c(OC)c2)c1 | 8.68%
CCC(=O)c1ccc(N2CCN(S(=O)(=O)c3ccccc3)CC2)c(F)c1 | -2.32%
CCOc1cc(C2C3=C(CC(C)(C)CC3=O)OC3=C2C(=O)CC(C)(C)C3)cc([N+](=O)[O-])c1O | 14.2%
O=C(Nn1c(C2CC2)nc2ccccc2c1=O)c1ccco1 | 81.6% (active)
Cc1ccc(NCc2nnc(SCC(=O)Nc3ncc(C)s3)n2CC2CCCO2)c(C)c1 (centres undefined) | 0.09%
Cc1ccc(OCC(=O)N2CCN(c3nnc(-c4ccc(C)cc4)c4ccccc34)CC2)cc1 | 14.1%
CC1=NN(c2ccccc2)C(=O)C1C(=O)c1ccccc1 (centres undefined) | 14.1%
Cc1ccc(/C=C(\CCC(=O)O)c2nc3ccccc3s2)cc1[N+](=O)[O-] | 15.5%
CCc1ccc2nc(N=C(N)N)nc(C)c2c1 | 5.85%
CC(CN1CCCCC1)OC(=O)C1c2ccccc2Oc2ccccc21 (centres undefined) | 1.62%
O=C(Nc1ccc2c(c1)OCO2)C1CCCN(S(=O)(=O)c2cccs2)C1 (centres undefined) | 13.9%
COc1ccc(N/C(C)=C2/C(=O)C(=O)N(CCO)C2c2ccc(Br)cc2)cc1 (centres undefined) | 7.27%
Cc1ccc(S(=O)(=O)NN2C(=O)/C(=C/c3ccccn3)SC2=S)cc1 | 17.4%
CC(C)Cn1c(-c2ccncc2)n[nH]c1=S | -1.73%
O=C(NCc1ccccc1)C1CCCN(S(=O)(=O)c2cccnc2)C1 (centres undefined) | 20%

SMILES | inhibition
CCOC(=O)c1c(C)oc2ccc(NS(=O)(=O)c3ccc(C(=O)O)cc3)cc12 | 10.2%
CN(C(=O)c1ccccc1NC(=O)C(F)(F)F)c1ccccc1 | 4.16%
O=c1[nH]c(CN2CCN(c3ccccc3Cl)CC2)nc2ccsc12 | 6.37%
COc1ccc(S(=O)(=O)N2CCC(C(=O)Nc3ccc4c(c3)OCCO4)CC2)cc1OC | 1.25%
Cc1cn(-c2ccccc2)c(C)c1/C=N\Nc1nc(N2CCOCC2)nc(N2CCOCC2)n1 | 4.34%
O=C1CC(N(Cc2ccco2)C(=O)Nc2ccc(F)cc2)C(=O)N1c1ccc(F)cc1 (centres undefined) | 23.6% (active)
Cc1ccc(C(=O)Nc2ccccc2-c2ccccc2)o1 | 5.46%
Cc1ccc(C2=NN(C(=O)CCC(=O)O)C(c3cccs3)C2)cc1 (centres undefined) | -2.92%
CC1(C)Cc2nc3sc(C(=O)NCCO)c(N)c3cc2CO1 | 1.79%
N#CC(C#N)=C1C=CC=CN1/C(=C\c1ccco1)C(=O)c1ccc(Cl)cc1 | 17.2%
CCc1cc(=O)oc2cc(C)c(CN3CCCC(C)C3)c(O)c12 (centres undefined) | 2.92%
Cc1cc(O)c(C=Nc2cccc(Cl)c2)c(=O)o1 | 13.6%
COCC(=O)NC1CCCCCC1 | 2.18%
O=C(Nn1c(C2CCCCC2)nc2ccccc2c1=O)c1ccc([N+](=O)[O-])cc1 | 2.98%
N#C/C(=C\c1ccc(O)c(O)c1)S(=O)(=O)c1ccccc1 | 24.6% (active)
CCOC(=O)c1sc2nccc(N(C)C)c2c1N=CN(C)C | 6.88%
C/C(CC(=O)N1CCCC1)=N\NC(=O)c1cc2ccccc2cc1O | 10.8%
CC(=O)Nc1ccccc1C(=O)C(=O)Nc1cccc(C(=O)NCc2ccc(C)cc2)c1 | 2.5%
O=C(NCc1ccccc1)c1onc(CSc2ccccn2)c1C(=O)NCc1ccccc1 | 4.51%
CN(C)S(=O)(=O)c1ccc(N2CCOCC2)nc1 | 8.35%
Cc1c(CCC(=O)O)c(=O)oc2cc3occ(C(C)(C)C)c3cc12 | 12.5%
CSc1nc(N(CCO)CCO)c2sc3nc(-c4ccco4)c4c(c3c2n1)CCC4 | 27.5% (active)
CCn1c(SCC(=O)Nc2nc3ccccc3s2)nnc1-c1ccc(Br)cc1 | 4.22%
CCOCCCNc1nc2c(C)cccn2c(=O)c1/C=C1\SC(=S)N(CC(C)C)C1=O | -0.56%
